Measurements: PubChem BioAssay (NCI)
Compounds without any hit were thinned out: in the full panel of roughly 83,000, 20% have a hit.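 Plates (96-well) were seeded with cells, treated with compound at one concentration, and incubated for 48 hours before percent growth was determined.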 Active and inactive are the calls of the source. How the source made its calls: active means growth percent below 10; inactive means the rest.

system: MDA-MB-468 breast; assay: NCI-60 one-dose screen, 48 h (100 = growth as untreated, 0 = no growth, -100 = all killed); conditions: 10 µM unless noted

| SMILES | growth |
| --- | --- |
| CCOC(=O)c1c(NCC(=O)Nc2cccc(Cl)c2)sc2c1CCCC2 | 73% (inactive) |
| CN(CCc1ccccn1)c1ccccc1 | 113% (inactive) |
| Cc1cc(N2CCCCC2)nc(N(CCCNc2ccnc3cc(Cl)ccc23)Cc2ccco2)n1 | 6.73% (active) |
| [O-][N+](=Nc1cccc(Cl)c1)c1cccc(Cl)c1 | -25% (active) |
| O=C(NNC(=S)Nc1ccccc1)c1ccncc1 | 122% (inactive) |
| Clc1ccc(COc2ccc(Nc3ncnc4onc(-c5ccccc5)c34)cc2)cc1 | 78.5% (inactive) |
| Cc1ncc(-c2ccnc(Nc3ccc(S(C)(=O)=O)cc3)n2)n1C(C)C | -48.8% (active) |
| c1ccc(Nc2ccccn2)cc1 | 111% (inactive) |
| CCCCC[C@H]1C/C=C2/C(=O)C=C[C@@H]2C/C=C\CCCC(=O)O1 | -50.6% (active) |
| O=C1C(=O)c2ccccc2C(O)=C1CCCc1ccc(Oc2ccccc2)cc1 | 44.7% (inactive) |
| CCN1C(=O)/C(=C/C=C/N(C)c2ccccc2)SC1=S | 89.1% (inactive) |
| CCOC(=O)NC(C)C | 96.4% (inactive) |
| C/C(=C\CCc1ccsc1)CC/C=C(\C)CCCN1CCN(CCO)CC1 | 7.83% (active) |
| CN(C)CCNc1ccc2ncc(C#Cc3cncc(C(=O)Nc4ccc(CN5CCN(C)CC5)c(C(F)(F)F)c4)c3)n2n1 | -67.9% (active) |
| C=C1CCC2C(C)(COC(=O)CC)C(OC(=O)CC)CCC2(C)C1C/C=C1/C(=O)OCC1OC(=O)CC (stereo not given) | -48.5% (active) |
| O=C(/C=C/c1cccs1)Nc1ncc(Cc2ccc(Cl)c(Cl)c2)s1 | 58.2% (inactive) |
| O=c1c2ccccc2nc(SCCN2CCCCC2)n1CCc1ccccc1 | 92% (inactive) |
| CCOC(=O)Nc1nn[nH]n1 | 101% (inactive) |
| c1ccc(COc2ccc(Nc3ncnc4c3cnn4-c3ccccc3)cc2)cc1 | 93.1% (inactive) |
| Cn1c(O)c(N=NC(=O)c2cc(-c3ccccc3)on2)c2ccccc21 | 107% (inactive) |

| SMILES | growth |
| --- | --- |
| CS(=O)(=O)Nc1cc(-c2ccc3ncc(C#N)c(NCc4ccccc4O)c3c2)cnc1Cl | -23.1% (active) |
| Nc1ccc(-c2nc3cc(Oc4ccc(Oc5ccc6[nH]c(-c7ccc(N)cc7)nc6c5)cc4)ccc3[nH]2)cc1 | 90.3% (inactive) |
| CC(C)CCCC(=O)O | 90.8% (inactive) |
| NC(=O)c1cccc(N2Cc3ccccc3OC3=C2C(=O)c2c(O)ccc(O)c2C3=O)c1 | -21.4% (active) |
| CN1CCN(c2ccc(NC(=O)c3cncnc3Nc3ccc(OCc4cccc(F)c4)c(Cl)c3)cc2)CC1 | 71.8% (inactive) |
| COc1cnc2c(c1)C(=O)c1c-2n(CCCN2CCC(O)CC2)c(=O)c2cc(Cl)ccc12 | 38.5% (inactive) |
| COc1cc(OC)c(/C=C/C(=O)c2c(O)cc(OC)c(C3CCN(C)CC3)c2OC)c(OC)c1 | -91.1% (active) |
| Cc1cc(=O)[nH]c2c(C#N)cnn12 | 106% (inactive) |
| CCOC(=O)c1cc(/C=C/c2ccc(Cl)cc2Cl)on1 | 37.6% (inactive) |
| O=C(Cn1nncc1CN1C(=O)CSC1=O)Nc1ccc(F)cc1 | 104% (inactive) |
| CCOC(=O)c1c(Nc2nc3ccccc3s2)sc2c1CCC(=O)C2 | 94.8% (inactive) |
| CC(C)c1nn(-c2ccccc2)c(N2CCCCC2)c1/C=N/NC(N)=S | 89.6% (inactive) |
| CCOC(=O)c1c(C)nc2c(c1N)CC(=O)N2Cc1ccc(OC)cc1 | 36.2% (inactive) |
| CC[n+]1c(C)ccc2cc(C)ccc21 | 58.1% (inactive) |
| Cc1cc2ccccc2c2cc3ccccc3cc12 | 5.23% (active) |
| COc1ccc(C(=O)N/N=C/c2ccc(O)cc2O)cc1Nc1ccnc(C(F)(F)F)c1 | 29.2% (inactive) |
| O=C(C[C@@H](C(=O)NCc1cccc(C(F)(F)F)c1)N1C(=O)[C@@H](N2C(=O)OC[C@@H]2c2ccccc2)[C@H]1/C=C/c1ccccc1)NC1CCN(Cc2ccccc2)CC1 | -1.25% (active) |
| COc1ccc(-c2nc(SCC(=O)c3ccc(Br)cc3)[nH]c(=O)c2C#N)cc1 | 100% (inactive) |
| COc1cc(/C=C/C(=O)c2c(C)nc3ccccc3c2/C=C/c2ccc(C)cc2)cc(OC)c1OC | 18.9% (inactive) |
| Cc1cnc(NC(=O)Nc2cc(Br)c(C)cc2OC[C@@H]2CNCCO2)cn1 | -26.7% (active) |
